Experimental data: PubChem BioAssay (EPA / NIEHS)
Values joined by “and” are separate entries in the source; they are usually repeats but may differ in a detail not shown here. Equal values may be shown once. Some structures have more than one record in an assay (separate samples or runs), and their calls can disagree. Active and inactive are the calls of the source. How the source made its calls: active means hit-call score of the fitted dose curve at least 0.9, where 1 is the maximum; inactive means score below 0.9.

The compounds below were run on Matrix Metallopeptidase 1 (MMP1), MMP1 (gene 4312) (assay: BSK_hDFCGF_MMP1: BioMAP Diversity Plus: hDFCGF Assay for Matrix Metallopeptidase 1 (MMP1) Biomarker Activity (AID 2283064)). Settings: primary human foreskin fibroblasts; actives raise or lower the signal.
Method: BSK_hDFCGF is a cell-based, multiplexed-readout assay that uses foreskin fibroblast, a human skin primary cell, with measurements taken at 24 hours after chemical dosing in a 96-well plate.BSK_hDFCGF_MMP1 is an assay component measured in the BSK_hDFCGF assay. It measures MMP-1 antibody related to regulation of gene expression using ELISA technology.Data from the assay component BSK_hDFCGF_MMP1 was analyzed into 1 assay endpoint. This assay endpoint, BSK_hDFCGF_MMP1, was analyzed with bidirectional fitting relative to DMSO as the negative control and baseline of activity. Using a type of binding reporter, gain or loss-of-signal activity can be used to understand changes in the signaling as they relate to the gene MMP1. Furthermore, this assay endpoint can be referred to as a primary readout, because this assay has produced multiple assay endpoints where this one serves a signaling function. To generalize the intended target to other relatable targets, this assay endpoint is annotated to the protease intended target family, where the subfamily is matrix metalloproteinase.
The levels of cell surface (or secreted, indicated by the prefix "s") biomarker endpoints were measured by ELISA. Overt cytotoxicity to cells in confluent adherent cultures (all systems other than the BT system) was assessed by measuring total protein levels using sulforhodamine B (SRB) staining in parallel cultures at the time of biomarker measurements, indicated as SRB endpoints. For proliferation assays for adherent cell types, individual cell types are cultured at sub-confluence and relative cell numbers quantified by SRB staining at time points optimized for each system (48 h: 3C and CASM3C systems; 72 h: BT and HDF3CGF systems; 96 h: SAg system). SRB was performed by staining cells with 0.1% SRB after fixation with 10% TCA and reading wells at 560 nm.Viability and proliferation of PBMC (T cells) was quantified by Alamar Blue reduction for the SAg and BT systems. For PBMC viability (referred to as PBMC Cytotoxicity within the assay endpoint names), cells were plated (75,000/well in a 96-well plate) and then chemical samples added for 1 h before addition of activators, SEB and TSST-1 (20 ng/mL final concentration each). Cells were incubated for 90 h. Then, Alamar Blue (20 uL/well) (Invitrogen, Cat DAL1100) was added for 6 h, and the plates were read with a fluorescence microplate reader at 546/580 nm (excitation/emission). For PBMC proliferation, cells were plated and activated as above but incubated for only 16 h prior to addition of Alamar Blue. Plates were read after 6 h.
With `CCC(C)c1ccc(O)cc1` (stereo not given) the outcome was “inactive”.
In the case of `c1ccc(NNc2ccccc2)cc1`, the outcome is reported as “inactive”.
For `C[C@]12C=CC3=C4CCC(=O)C=C4CC[C@H]3[C@@H]1CC[C@@H]2O`, the outcome was “inactive”.
For `Nc1ccc(Cc2ccc(N)cc2)cc1`, the outcome was “inactive”.
With `Cc1ccc(N=C=O)cc1N=C=O` the outcome was “inactive”.
For `CCCCOC(=O)c1ccccc1C(=O)OCc1ccccc1`, the outcome was “inactive”.
`OCCCBr` was tested, and the outcome was “inactive”.
With `Nc1ccc(Oc2ccc(N)cc2)cc1` the outcome was “inactive”.
For `ClC1=C(Cl)[C@]2(Cl)[C@H]3[C@H]([C@@H]4C=C[C@H]3C4)[C@@]1(Cl)C2(Cl)Cl`, the AC50 was 29.9 µM (active).
For `CN(C)c1ccccc1`, the outcome was “inactive”.
In the case of `[As]#[In]`, the outcome is reported as “inactive”.
In the case of `OCCCl`, the outcome is reported as “inactive”.
`Nc1ccc([N+](=O)[O-])cc1` was tested, and the outcome was “inactive”.
In the case of `CC(C)N(Cc1ccccc1)C(=O)C(C)(C)C`, the outcome is reported as “inactive”.
With `Clc1ccc(Cl)c(Cl)c1` the outcome was “inactive”.
For `O=C(Oc1ccc(Br)cc1)N1CCN2CCC1CC2`, the outcome was “inactive”.
For `CC(C)COC(=O)c1ccccc1C(=O)OCC(C)C`, the outcome was “inactive”.
With `CCCSC(=O)N(CCC)CCC` the outcome was “inactive”.
For `COC(=O)Nc1nc2ccccc2[nH]1`, the outcome was “inactive”.
In the case of `CC(O)CCO` (stereo not given), the outcome is reported as “inactive”.
In the case of `c1ccc2c(c1)oc1ccccc12`, the outcome is reported as “inactive”.
In the case of `Clc1ccc(C(c2ccc(Cl)cc2)C(Cl)Cl)cc1`, the AC50 is reported as 10.8 µM (active).
With `Cc1ccc(N)cc1` the outcome was “inactive”.
In the case of `O=C(Nc1ccccc1)c1ccccc1I`, the outcome is reported as “inactive”.
`CC(C)(OOC(C)(C)c1ccccc1)c1ccccc1` was tested, and the AC50 was 38.1 µM (active).
For `CCOc1cccc(C2(N3CCN(c4ccccc4)CC3)CCC(C)CC2)c1` (stereo not given), the outcome was “inactive”.
In the case of `CCCCCCCCCCCCCN1CC(C)OC(C)C1` (stereo not given), the outcome is reported as “inactive”.
With `OCCOCCO` the outcome was “inactive”.
In the case of `O=C1CCCO1`, the outcome is reported as “inactive”.
In the case of `CCNS(=O)(=O)C(F)(F)C(F)(F)C(F)(F)C(F)(F)C(F)(F)C(F)(F)C(F)(F)C(F)(F)F`, the outcome is reported as “inactive” and the AC50 is reported as 49.2 µM (active) and 49.6 µM (active).
With `CC(C)(C)C(O)(CCc1ccc(Cl)cc1)Cn1cncn1` (stereo not given) the outcome was “inactive”.
`O=P(OCCCl)(OCCCl)OCCCl` was tested, and the outcome was “inactive”.
With `Cc1cccc(N)c1N` the outcome was “inactive”.
For `CS(=O)(=O)NC(=O)c1cc(Oc2ccc(C(F)(F)F)cc2Cl)ccc1[N+](=O)[O-]`, the outcome was “inactive”.
`CN(C)C(=O)Nc1ccc(Cl)cc1` was tested, and the outcome was “inactive”.
In the case of `[Cl-].[Cl-].[Hg+2]`, the AC50 is reported as 11.8 µM (active).
`CCCCC(CC)COC(=O)c1ccc(C(=O)OCC(CC)CCCC)c(C(=O)OCC(CC)CCCC)c1` (stereo not given) was tested, and the outcome was “inactive”.
`CC(C)(C)OOC(=O)c1ccccc1` was tested, and the AC50 was 20 µM (active).
`[O-][Cl+]O` was tested, and the outcome was “inactive”.
